# Several values for one entry are separate records, joined by “and”; a condition that tells them apart may be missing. Equal entries are not always repeated. Activity calls are given as the source filed them. Unless noted, no stated cut-off is given here; in the data, active means nuclear beta-catenin stimulation mostly above about 4.2% (no sharp cut-off); inactive means mostly below about 10%.
# How the values were obtained:
# [1] = liver-stage malaria parasite growth inhibition, primary screen, cell-based, HepG2, luciferase luminescence, HepG2 viability (AID 624349; in the data active means parasite load remaining mostly below about 12%, no sharp cut-off; inactive means mostly above about 10%;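 further: 100% = mean of DMSO negative control wells on the same plate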); settings: P. berghei liver stage in HepG2, luciferase luminescence, concentration not given here; parasite load remaining: stronger effect = lower value; viability: measured here: HepG2 viability without parasites
# [2] = stimulators of nuclear beta-catenin in C2C12, primary screen, imaging, WNT3A-conditioned medium, mouse C2C12, NPC library (AID 1117326); settings: stronger effect = higher value
# [3] = stimulators of insulin release from INS-1E, primary screen, cell-based, 5 mM glucose, NPC library (AID 1117329;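 active means compound raises insulin release from rat beta cells at 5 mM glucose, no numeric limit stated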); settings: rat INS-1E insulin secretion, at 10 µM, stronger effect = higher value
# [4] = growth inhibition of GSK3B-pretreated HCT116 cells – cell-based, CellTiter-Glo, 0.2 to 20 µM (AID 1117336;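 active means compounds lowering colon cancer cell viability after pretreatment blocking the GSK3B kinase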); settings: HCT116 viability after GSK3B inhibitor, at 20 µM, stronger effect = higher value
# [5] = inhibition of endothelial tube formation, primary screen, imaging, VEGF stimulated, CD31 staining, tube area, NPC library (AID 1117340;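 active means compound that reduces growth-factor-driven endothelial tube area in a mixed cell culture, no cutoff stated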); settings: VEGF-stimulated ADSC/ECFC co-culture, at 10 µM, stronger effect = higher value
# [6] = glucagon-like peptide 1 release enhancers, primary assay, NCI-H716 cell line, NPC library (AID 1117341;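 active means compound raises GLP1 secretion from the human gut endocrine cells, with no numeric limit stated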); settings: NCI-H716 cells, at 10 µM, stronger effect = higher value
# [7] = HCT116 colon cancer cell growth inhibition, primary screen, CellTiter-Glo luminescence, NPC library (AID 1117342;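 active means compounds that lower survival of HCT116 colon cancer cells in the luminescence readout, no numeric limit stated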); settings: at 20 µM (top of the series)
# [8] = CellTiter-Glo luminescent readout of SW480 viability loss, NPC library primary (AID 1117343;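 active means compounds that lower viability of the colon cancer cells in the luminescence readout, with no numeric limit stated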); settings: CellTiter-Glo luminescence; at 20 µM (top of the series)
# [9] = decreased DLD-1 cellular survival, CellTiter-Glo luminescent readout, NPC compound collection, primary HTS (AID 1117346;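 active means compounds that lower survival of DLD-1 colon cancer cells in the luminescence readout, no cutoff given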); settings: DLD-1 viability, CellTiter-Glo luminescence; at 20 µM (top of the series)
# [10] = sensitizers of A549 cells to miR-34 induction, primary screen, imaging, A549 dox-inducible miR-34, nuclei and caspase counts (AID 1347080;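 active means compounds whose cell count with miR-34 switched on is under 0.7 times the count with it off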); settings: A549 miR-34 inducible, Hoechst nuclei count, 48 h
# [11] = viability rescue of complex I mutant cybrids, primary screen, cell-based, galactose medium, ATP luminescence (AID 1645843;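 active means z-score of at least 1.8 in each of two replicates, scored against plate mean and spread of sample wells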;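 further: positive z means more ATP and so rescue of galactose-driven cybrid death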); settings: complex I mutant cybrid cells, 72 h, stronger effect = higher value
# [12] = survival rescue of mitochondrial mutant cells in low glucose, primary screen, MELAS cybrids, Rieske KO mouse fibroblasts, CellTiter-Glo (AID 1508586;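 active means mean z-score across replicates of 1.96 or higher in either the MELAS or the Rieske mutant cell line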;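 further: z relative to plate mean and SD of compound and empty wells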)
# [13] = differential killing of epithelial or mesenchymal cells, primary screen, imaging, PC-3E GFP, TEM4-18 mCherry, co-culture (AID 1345086;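 active means compounds killing one labelled cell type while sparing the other, by normalised counts and ratio limits, not self-fluorescent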;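 on all read-outs here: cells exposed to compound for 72 h before imaging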;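 on red/green cell ratio (normalised): normalised mesenchymal count divided by normalised epithelial count so high means epithelial killing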); settings: imaging cell counts, at 1 µM; for red/green cell ratio (normalised): actives lie on both sides
# [14] = target: NAD(+) hydrolase SARM1 (Homo sapiens) (UniProt Q6SZW1); assay: SARM1 TIR NADase inhibitors, cell lysate, NAD-Glo luminescence (AID 1508614;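 active means compound whose remaining NAD level is above about 45 nM, limit read from the data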); settings: SAM-TIR HEK293T lysate NADase, at 1 µM, stronger effect = higher value
# [15] = target: Mitogen-activated protein kinase 7 (Homo sapiens) (UniProt Q13164); assay: ERK5 transactivation activators in reporter cells, primary screen, cell-based, HTS (AID 1508626;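 active means luciferase signal above three times the same-plate solvent-only control wells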;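 further: luciferase driven by Gal4-ERK5 fusion binding five Gal4 sites before minimal TATA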); settings: HeLa Gal4-ERK5 transactivation, 18 h, at 5 µM, stronger effect = higher value
# [16] = suppressors of polyQ aggregation in yeast, 75Q-TubU reporter (AID 1593); settings: Yeast 75Q polyglutamine aggregation reporter
# [17] = inhibitors of mitochondrial cytochrome c release, biochemical, purified mitochondria (AID 1603); settings: stronger effect = lower value;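 further: mouse liver mitochondria challenged with calcium chloride; signal normalized to the plate average as 100%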
# [18] = inhibitors of polyQ protein aggregation (AID 1604); settings: polyglutamine-induced protein aggregation inhibition assay; stronger effect = higher value; tested at 2.5 µM
# [19] = system: Aerobactin synthetase IucA (Klebsiella pneumoniae hvKP1); assay: Biochemical IucA enzyme inhibition primary screen of the Spectrum library (AID 1346200; call rule not given here;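 further: 100% = wells without compound and 0% = wells lacking enzyme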); settings: malachite green pyrophosphate, A620, at 8 µM, stronger effect = lower value
# [20] = measured here: relative caspase fold change +Dox/-Dox
# [21] = measured here: total cells with miR-34 induction, stronger effect = lower value
# [22] = measured here: total cells without miR-34 induction
# [23] = MELAS cybrid survival, CellTiter-Glo 48 h, stronger effect = higher value
# [24] = Rieske KO mouse fibroblast survival, CellTiter-Glo 72 h
# [25] = measured here: epithelial PC-3E GFP cell survival
# [26] = measured here: mesenchymal TEM4-18 mCherry cell survival
# Chain of Mitogen-activated protein kinase 7 (Homo sapiens) (Q13164 whole entry, looked up, the tested form may be a part): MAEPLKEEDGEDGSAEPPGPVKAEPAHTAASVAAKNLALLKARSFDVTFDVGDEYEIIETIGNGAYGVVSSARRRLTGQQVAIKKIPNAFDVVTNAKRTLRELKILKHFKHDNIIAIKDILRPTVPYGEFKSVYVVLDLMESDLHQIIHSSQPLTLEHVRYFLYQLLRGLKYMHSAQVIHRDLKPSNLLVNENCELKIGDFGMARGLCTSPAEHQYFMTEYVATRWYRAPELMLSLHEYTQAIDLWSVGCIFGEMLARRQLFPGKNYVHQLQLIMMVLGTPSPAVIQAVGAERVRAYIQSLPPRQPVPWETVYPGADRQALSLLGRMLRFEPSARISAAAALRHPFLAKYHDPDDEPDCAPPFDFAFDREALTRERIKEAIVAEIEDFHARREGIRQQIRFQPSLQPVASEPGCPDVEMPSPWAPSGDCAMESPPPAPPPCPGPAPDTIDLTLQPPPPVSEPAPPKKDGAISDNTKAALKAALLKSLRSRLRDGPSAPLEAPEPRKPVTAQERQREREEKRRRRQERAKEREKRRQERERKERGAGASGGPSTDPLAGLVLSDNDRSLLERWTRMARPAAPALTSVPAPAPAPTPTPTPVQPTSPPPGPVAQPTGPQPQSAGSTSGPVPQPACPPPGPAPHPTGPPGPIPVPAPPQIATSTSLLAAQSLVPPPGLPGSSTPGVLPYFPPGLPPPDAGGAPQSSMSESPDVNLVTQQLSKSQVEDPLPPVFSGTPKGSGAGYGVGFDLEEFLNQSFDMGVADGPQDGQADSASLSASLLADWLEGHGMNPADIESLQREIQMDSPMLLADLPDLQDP
# Chain of NAD(+) hydrolase SARM1 (Homo sapiens) (Q6SZW1 whole entry, looked up, the tested form may be a part): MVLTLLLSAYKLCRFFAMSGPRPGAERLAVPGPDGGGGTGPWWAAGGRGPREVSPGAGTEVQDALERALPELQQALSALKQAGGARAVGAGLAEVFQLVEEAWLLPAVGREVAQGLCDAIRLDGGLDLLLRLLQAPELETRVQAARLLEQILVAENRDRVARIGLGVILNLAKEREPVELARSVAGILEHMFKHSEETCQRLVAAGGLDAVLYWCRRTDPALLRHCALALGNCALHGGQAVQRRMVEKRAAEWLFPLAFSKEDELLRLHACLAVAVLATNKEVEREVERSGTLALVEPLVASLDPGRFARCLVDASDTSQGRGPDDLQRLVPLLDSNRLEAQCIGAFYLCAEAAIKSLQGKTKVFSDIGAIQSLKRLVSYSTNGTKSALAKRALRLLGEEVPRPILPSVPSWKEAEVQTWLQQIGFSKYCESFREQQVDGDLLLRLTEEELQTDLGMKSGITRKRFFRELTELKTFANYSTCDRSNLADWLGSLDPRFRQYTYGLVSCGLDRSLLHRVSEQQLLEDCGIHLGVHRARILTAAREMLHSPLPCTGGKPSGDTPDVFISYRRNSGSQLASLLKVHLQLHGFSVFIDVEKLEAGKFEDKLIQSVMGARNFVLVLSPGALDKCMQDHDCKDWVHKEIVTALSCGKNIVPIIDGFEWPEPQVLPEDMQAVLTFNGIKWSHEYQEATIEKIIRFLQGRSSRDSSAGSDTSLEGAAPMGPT
structure (smiles),measurement,setting,value
NC1=NC(=O)C(c2ccccc2)O1 (configuration not stated),parasite load remaining,[1],109% (inactive)
same,viability,[1],79.6%
same,nuclear beta-catenin stimulation,[2]; at 10 µM,1% (inactive)
same,nuclear beta-catenin stimulation,"[2]; stimulation, at 2 µM",0.5%
same,insulin secretion stimulation,[3],-0.9% (inactive)
same,viability decrease,[4],-2.4% (inactive)
same,tube area decrease,[5],1.1% (inactive)
same,GLP1 secretion stimulation,[6],3.5% (inactive)
same,inhibition of viability,[7],-21.1% (inactive)
same,viability decrease (inhibition),[8],36.7% (inactive)
same,viability decrease (inhibition),[9],-5.1% (inactive)
same,fold change,[10]; stronger effect = lower value,0.967 (inactive)
same,fold change,[10]; [20],2.22
same,cell count,[10]; [21],9620
same,cell count,[10]; [22],9950
same,z-score,[11],0.395 (inactive)
CN[C@@H]1C[C@@H](c2ccc(Cl)c(Cl)c2)c2ccccc21,parasite load remaining,[1],4.35% (inactive)
same,viability,[1],29.3%
same,nuclear beta-catenin stimulation,[2]; at 10 µM,63.1% (active)
same,nuclear beta-catenin stimulation,"[2]; stimulation, at 2 µM",1.4%
same,insulin secretion stimulation,[3],6.2% (inactive)
same,viability decrease,[4],99.9% (active)
same,tube area decrease,[5],108% (active)
same,GLP1 secretion stimulation,[6],-0.3% (inactive)
same,inhibition of viability,[7],100% (active)
same,viability decrease (inhibition),[8],103% (active)
same,viability decrease (inhibition),[9],102% (active)
same,fold change,[10]; stronger effect = lower value,0.889 (inactive) and 0.782 (inactive)
same,fold change,[10]; [20],0.588 and 1.76
same,cell count,[10]; [21],306 and 538
same,cell count,[10]; [22],344 and 689
same,z-score,[12]; [23],-1.52 (inactive)
same,z-score,[12]; [24],-1.03
same,z-score,[11],-1.29 (inactive) and -0.78 (inactive)
CC[C@]1(O)CC[C@H]2[C@@H]3CCC4=CCCC[C@@H]4[C@H]3CC[C@@]21C,parasite load remaining,[1],95.1% (inactive)
same,viability,[1],75.2%
same,nuclear beta-catenin stimulation,[2]; at 10 µM,8.1% (inactive)
same,nuclear beta-catenin stimulation,"[2]; stimulation, at 2 µM",0.5%
same,insulin secretion stimulation,[3],1.8% (inactive)
same,viability decrease,[4],70.7% (active)
same,tube area decrease,[5],66.4% (active)
same,GLP1 secretion stimulation,[6],2.3% (inactive)
same,inhibition of viability,[7],64.1% (active)
same,viability decrease (inhibition),[8],97.8% (active)
same,viability decrease (inhibition),[9],73% (active)
CC[C@@H](CO)NC(=O)[C@@H]1C=C2c3cccc4c3c(cn4C)C[C@H]2N(C)C1,nuclear beta-catenin stimulation,[2]; at 10 µM,3.3% (inactive)
same,nuclear beta-catenin stimulation,"[2]; stimulation, at 2 µM",1.1%
same,insulin secretion stimulation,[3],2.6% (inactive)
same,viability decrease,[4],1% (inactive)
same,tube area decrease,[5],-1.8% (inactive)
same,GLP1 secretion stimulation,[6],0.1% (inactive)
same,inhibition of viability,[7],9.4% (inactive)
same,viability decrease (inhibition),[8],16% (inactive)
same,viability decrease (inhibition),[9],5.6% (inactive)
same,red/green cell ratio (normalised),[13],0.99 (inactive)
same,normalised cell number,[13]; [25],0.96
same,normalised cell number,[13]; [26],0.95
same,z-score,[12]; [23],-0.563 (inactive)
same,z-score,[12]; [24],-1.27
same,remaining NAD,[14],10 nM (inactive)
same,z-score,[11],0.19 (inactive) and -0.69 (inactive) and -0.15 (inactive)
O=C(N/N=C/c1ccc([N+](=O)[O-])o1)c1cc([N+](=O)[O-])cc([N+](=O)[O-])c1O,nuclear beta-catenin stimulation,[2]; at 10 µM,0.7% (inactive)
same,nuclear beta-catenin stimulation,"[2]; stimulation, at 2 µM",1.8%
same,insulin secretion stimulation,[3],1.3% (inactive)
same,viability decrease,[4],79.6% (active)
same,tube area decrease,[5],-13.6% (inactive)
same,GLP1 secretion stimulation,[6],1% (inactive)
same,inhibition of viability,[7],29.8% (inactive)
same,viability decrease (inhibition),[8],25.2% (inactive)
same,viability decrease (inhibition),[9],4.8% (inactive)
same,red/green cell ratio (normalised),[13],1.05 (inactive)
same,normalised cell number,[13]; [25],1.03
same,normalised cell number,[13]; [26],1.08
same,fold change,[10]; stronger effect = lower value,0.946 (inactive)
same,fold change,[10]; [20],1.02
same,cell count,[10]; [21],8410
same,cell count,[10]; [22],8890
C=C1C[C@@H]2[C@H](CC[C@]3(C)C(=O)CC[C@@H]23)[C@@]2(C)C=CC(=O)C=C12,parasite load remaining,[1],41% (inactive)
same,viability,[1],86.7%
same,nuclear beta-catenin stimulation,[2]; at 10 µM,2.3% (inactive)
same,nuclear beta-catenin stimulation,"[2]; stimulation, at 2 µM",-0.3%
same,insulin secretion stimulation,[3],12.9% (inactive)
same,viability decrease,[4],2.6% (inactive)
same,tube area decrease,[5],6.3% (inactive)
same,GLP1 secretion stimulation,[6],8.3% (inactive)
same,inhibition of viability,[7],-12.1% (inactive)
same,viability decrease (inhibition),[8],24.7% (inactive)
same,viability decrease (inhibition),[9],-20.4% (inactive)
same,z-score,[12]; [23],0.961 (inactive)
same,z-score,[12]; [24],0.0493
same,remaining NAD,[14],10 nM (inactive)
same,luciferase signal,[15],60 AU (inactive)
CCCC(C)C1(CC)C(=O)N=C(S)NC1=O (configuration not stated),score,[16],1.17
same,cytochrome c release ratio,[17],1.02
same,inhibition of aggregation,[18],30.6%
same,parasite load remaining,[1],29.3% (inactive)
same,viability,[1],123%
same,nuclear beta-catenin stimulation,[2]; at 10 µM,0.1% (inactive)
same,nuclear beta-catenin stimulation,"[2]; stimulation, at 2 µM",-0.3%
same,insulin secretion stimulation,[3],-0.2% (inactive)
same,viability decrease,[4],-5.2% (inactive)
same,tube area decrease,[5],-13.6% (inactive)
same,GLP1 secretion stimulation,[6],0.9% (inactive)
same,inhibition of viability,[7],-4.4% (inactive)
same,viability decrease (inhibition),[8],95.4% (active)
same,viability decrease (inhibition),[9],3.85% (inactive)
same,red/green cell ratio (normalised),[13],1.19 (inactive)
same,normalised cell number,[13]; [25],1.01
same,normalised cell number,[13]; [26],1.21
same,activity remaining,[19],91.6% (inactive)
same,fold change,[10]; stronger effect = lower value,0.92 (inactive)
same,fold change,[10]; [20],4.02
same,cell count,[10]; [21],10900
same,cell count,[10]; [22],11900
same,remaining NAD,[14],10 nM (inactive)
same,luciferase signal,[15],60 AU (inactive)
CC1(C)C(C=C(Cl)Cl)C1C(=O)OC(C#N)c1cccc(Oc2ccccc2)c1 (configuration not stated),nuclear beta-catenin stimulation,[2]; at 10 µM,0.7% (inactive)
same,nuclear beta-catenin stimulation,"[2]; stimulation, at 2 µM",-1%
same,insulin secretion stimulation,[3],8.1% (inactive)
same,viability decrease,[4],1.2% (inactive)
same,tube area decrease,[5],-7.9% (inactive)
same,GLP1 secretion stimulation,[6],4.4% (inactive)
same,inhibition of viability,[7],40.5% (inactive)
same,viability decrease (inhibition),[8],27.7% (inactive)
same,viability decrease (inhibition),[9],23.2% (active)
same,red/green cell ratio (normalised),[13],0.82 (inactive)
same,normalised cell number,[13]; [25],1.16
same,normalised cell number,[13]; [26],0.96
same,fold change,[10]; stronger effect = lower value,0.936 (inactive) and 0.968 (inactive)
same,fold change,[10]; [20],1.17 and 1.27
same,cell count,[10]; [21],7700 and 5600
same,cell count,[10]; [22],8230 and 5790
same,remaining NAD,[14],10 nM (inactive)
Nc1ccncc1,score,[16],1.34
same,cytochrome c release ratio,[17],0.88
same,inhibition of aggregation,[18],-27.8%
same,parasite load remaining,[1],151% (inactive) and 61% (inactive)
same,viability,[1],71.5% and 95.5%
same,nuclear beta-catenin stimulation,[2]; at 10 µM,-0.9% (inactive)
same,nuclear beta-catenin stimulation,"[2]; stimulation, at 2 µM",0.7%
same,insulin secretion stimulation,[3],0% (inactive)
same,viability decrease,[4],-0.55% (inactive)
same,tube area decrease,[5],-8.7% (inactive)
same,GLP1 secretion stimulation,[6],2.4% (inactive)
same,inhibition of viability,[7],1.7% (inactive)
same,viability decrease (inhibition),[8],11.9% (active)
same,viability decrease (inhibition),[9],-6.35% (inactive)
same,red/green cell ratio (normalised),[13],0.8 (inactive)
same,normalised cell number,[13]; [25],1.23
same,normalised cell number,[13]; [26],0.99
same,activity remaining,[19],105% (inactive)
same,remaining NAD,[14],10 nM (inactive)
same,luciferase signal,[15],32 AU (inactive)
same,z-score,[11],0.855 (inactive) and 0.215 (inactive)
NC(=O)OCCCc1ccccc1,parasite load remaining,[1],136% (inactive)
same,viability,[1],89.7%
same,nuclear beta-catenin stimulation,[2]; at 10 µM,0.8% (inactive)
same,nuclear beta-catenin stimulation,"[2]; stimulation, at 2 µM",0.3%
same,insulin secretion stimulation,[3],-2.9% (inactive)
same,viability decrease,[4],-9.45% (inactive)
same,tube area decrease,[5],18% (inactive)
same,GLP1 secretion stimulation,[6],0.9% (inactive)
same,inhibition of viability,[7],4.5% (inactive)
same,viability decrease (inhibition),[8],-4.9% (inactive)
same,viability decrease (inhibition),[9],-16.8% (inactive)
same,fold change,[10]; stronger effect = lower value,0.887 (inactive)
same,fold change,[10]; [20],1.34
same,cell count,[10]; [21],9650
same,cell count,[10]; [22],10900
same,z-score,[12]; [23],-0.606 (inactive)
same,z-score,[12]; [24],-0.33
same,z-score,[11],0.64 (inactive)

# Source: PubChem BioAssay
